# Screening data (PubChem)
# Shown is part of a subset that was picked to be rich in hits.
# PDI inh – blocks human protein disulfide isomerase activity | P07237 | PDI insulin aggregation turbidity, A650, 90 min | inhibition, % at 10 µM | 350,000 compounds, 0.052% hits | AID 588391;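 active means mean inhibition across replicates of 30% or more, whatever share of single replicates reach that level; inconclusive means mean inhibition below 30% while every single replicate reaches 30%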
# Target sequence (P07237 whole entry, looked up): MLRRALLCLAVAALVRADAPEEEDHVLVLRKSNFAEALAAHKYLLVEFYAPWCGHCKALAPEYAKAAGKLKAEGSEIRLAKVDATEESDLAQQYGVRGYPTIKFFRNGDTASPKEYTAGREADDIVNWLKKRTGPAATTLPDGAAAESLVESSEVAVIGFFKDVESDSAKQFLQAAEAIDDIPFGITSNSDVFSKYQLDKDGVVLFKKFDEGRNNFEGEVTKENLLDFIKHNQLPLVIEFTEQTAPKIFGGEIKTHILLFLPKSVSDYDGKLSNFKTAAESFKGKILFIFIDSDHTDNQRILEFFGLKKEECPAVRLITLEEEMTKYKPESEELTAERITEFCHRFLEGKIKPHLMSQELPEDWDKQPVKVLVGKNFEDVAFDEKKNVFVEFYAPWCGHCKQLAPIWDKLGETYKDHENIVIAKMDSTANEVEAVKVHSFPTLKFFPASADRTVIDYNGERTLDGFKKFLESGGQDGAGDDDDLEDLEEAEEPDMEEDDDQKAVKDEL
# ERAP1 HTS inh – ERAP1 (human) enzyme inhibition. Q9NZ08. recombinant ERAP1, Leu-AMC fluorescence, 60 min. inhibition, % at 10.7 µM. 340,000 compounds, 0.15% hits;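 active means mean replicate inhibition of at least 30%, or all replicates individually reaching that 30% level; inactive means mean below 30% and not every replicate reaching it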;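 further: 0% = neutral control wells and 100% = L-leucinethiol positive control wells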
# HDAC3 inhib – human HDAC3 inhibition; O15379; recombinant HDAC3, fluorogenic peptide/trypsin coupled, fluorescence; inhibition, % at 8.3 µM; 320,000 compounds, 0.15% hits; in the data active means inhibition above about 26%, passing the limit was not always enough; inconclusive means no clear call, values can overlap the other calls
# SIRT5 inh – blocks human SIRT5 desuccinylation of peptide; Q9NXA8; Purified SirT5, succinyl-peptide AMC, trypsin-coupled fluorescence; inhibition, % at 15 µM; 330,000 compounds, 1.1% hits; AID 652115; in the data active means inhibition above about 15%; inconclusive means no clear call, values can overlap the other calls
# ERp5 inh – ERp5 (human) disulfide isomerase inhibition. ERp5 insulin aggregation, absorbance 650 nm, 90 min. inhibition, % at 9.99 µM. 350,000 compounds, 0.05% hits. AID 651711;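 active means mean replicate inhibition above about 25%, with every replicate also reaching it, limit read from the data, passing the limit was not always enough; inconclusive means only one of those two criteria met; inactive means neither criterion met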
# An asterisk follows results filed as active; ? = inconclusive; nt = no result given.
SMILES,PDI inh,ERAP1 HTS inh,HDAC3 inhib,SIRT5 inh,ERp5 inh
C[C@@H]1CCCCO[C@@H](CN(C)C(=O)C2CCCCC2)[C@H](C)CN([C@@H](C)CO)C(=O)c2cc(NC(=O)c3ccncc3)ccc2O1,nt,-0.3,nt,16.7*,0.0
C[C@@H]1CCCCO[C@H](CN(C)CC2CCCCC2)[C@H](C)CN([C@H](C)CO)C(=O)c2cc(NC(=O)Nc3ccc(C(F)(F)F)cc3)ccc2O1,nt,-0.1,nt,100.0*,2.7
COc1ccc(S(=O)(=O)n2nc(OC(=O)c3cccs3)cc2N)cc1,8.8,nt,95.3*,nt,nt
COc1ccccc1C#Cc1ccc2c(c1)[C@H]1[C@H](CCN1C(=O)c1ccccc1)[C@H](CO)N2,nt,-2.6,nt,4.9,-0.7
N#Cc1ccc(-c2ccc([C@H]3[C@H]4CN(C(=O)C5CCCC5)CC(=O)N4[C@H]3CO)cc2)cc1,nt,-0.4,nt,3.7,1.1
C/C=C/c1cnc2c(c1)C(=O)N([C@@H](C)CO)C[C@H](C)[C@@H](CN(C)S(=O)(=O)c1cn(C)cn1)O2,nt,-0.2,nt,-12.9,-0.7
C[C@@H](NC(=O)C[C@@H]1C[C@@H]2c3cc(NC(=O)c4ccc5c(c4)OCO5)ccc3O[C@@H]2[C@H](CO)O1)c1ccccc1,nt,0.6,nt,15.4*,-5.1
CCOc1cc(C(=O)Nc2ccccc2N2CCOCC2)ccc1OCC(=O)N1CCOCC1,2.7,0.9,2.9,-0.8,1.5
O=C(NCc1ccncc1)c1ccc(Cl)c(S(=O)(=O)N2CCCCC2)c1,0.1,11.8,1.3,17.8*,-6.1
CN1CCC(=NNC(=O)COc2ccc(Cl)cc2)CC1,-1.6,-0.8,-3.2,20.8*,7.9
Cc1nc2c(-c3ccc(Cl)cc3)c(C)[nH]n2c(=O)c1Cc1ccccc1,-2.4,4.1,-6.9,17.1*,-4.4
COc1ccccc1NC(=O)N[C@@H]1CC[C@H](CCNS(=O)(=O)c2ccc(Cl)cc2)O[C@@H]1CO,nt,-4.4,nt,26.1*,-1.5
O=C(C[C@H]1C[C@H]2c3cc(NC(=O)NC4CCCCC4)ccc3O[C@H]2[C@H](CO)O1)NCC1CC1,nt,-0.3,nt,0.6,0.3
C[C@H]1CN([C@@H](C)CO)S(=O)(=O)c2ccc(C#CC(C)(C)O)cc2O[C@H]1CN(C)Cc1ccc(-c2ccccc2)cc1,nt,0.4,nt,23.3*,1.1
CCC(C)OC(=O)C[N+](C)(C)CCOC1CC2CCC1(C)C2(C)C (stereo not drawn),-3.2,1.7,-7.5,4.1,2.2
C[C@H]1CN([C@@H](C)CO)S(=O)(=O)c2ccc(C3=CCCC3)cc2O[C@H]1CN(C)Cc1ccccn1,nt,3.2,nt,1.6,1.5
C/C(=N\Nc1ccc(C(=O)O)cc1)c1ccc(Br)cc1,-2.4,nt,8.6,21.0*,2.0
Cc1noc(C)c1NC(=O)N(C)C[C@@H]1Oc2c(NC(=O)c3ccc(-c4nccs4)cc3)cccc2C(=O)N([C@@H](C)CO)C[C@@H]1C,nt,-1.1,nt,-0.5,-7.2
O=C(O)CN1C(=O)/C(=C\c2ccccc2OCc2ccccc2)SC1=S,-0.3,22.0,nt,0.4,-1.3
O=C(CSc1n[nH]c(-c2cccs2)n1)NC1CCS(=O)(=O)C1 (stereo not drawn),3.4,34.7*,-1.1,-2.8,1.2
C[C@@H]1CN([C@@H](C)CO)S(=O)(=O)c2ccc(C#Cc3ccncc3)cc2O[C@@H]1CN(C)S(=O)(=O)c1ccc(F)cc1,nt,2.7,nt,-13.7,3.7
C[C@H](CO)N1C[C@H](C)[C@H](CN(C)S(=O)(=O)c2ccc(Cl)cc2)OCCCC[C@H](C)Oc2ccc(NS(=O)(=O)c3ccc(F)cc3)cc2C1=O,nt,3.4,nt,22.6*,0.1
CC(C)C#Cc1ccc([C@@H]2[C@@H](CO)N3C(=O)CN(C(=O)NC4CCCC4)C[C@H]23)cc1,nt,-2.5,nt,11.1,4.8
COCC#Cc1ccc2c(c1)O[C@H](CN(C)CC1CCCC1)[C@@H](C)CN([C@H](C)CO)S2(=O)=O,nt,0.5,nt,8.9,-6.0
COCC(=O)N(C)C[C@H]1Oc2cc(C#CC(C)(C)O)ccc2S(=O)(=O)N([C@H](C)CO)C[C@@H]1C,nt,-1.1,nt,-3.0,7.2
SMILES,PDI inh,ERAP1 HTS inh,HDAC3 inhib,SIRT5 inh,ERp5 inh
CO[C@H]1CN(C)C(=O)c2cc(NC(=O)Nc3cc(F)ccc3F)ccc2OC[C@@H](C)N(C(=O)c2cnccn2)C[C@@H]1C,nt,0.9,nt,nt,12.4
CC(=O)OC[C@H]1O[C@@H](Oc2cc(O)cc3oc(-c4ccc(O)cc4)cc(=O)c23)[C@H](O[C@@H]2O[C@@H](C)[C@H](O)[C@@H](O)[C@H]2O)[C@@H](O)[C@@H]1O,39.2*,0.5,6.6,nt,1.6
O=C(COc1ccccc1Cl)NCCNC(=O)c1ccccn1,-3.2,-3.8,3.6,-1.7,4.1
Cc1ccc(S(=O)(=O)N[C@H]2CC[C@H](CCNC(=O)c3ccc4c(c3)OCO4)O[C@H]2CO)cc1,nt,-3.8,nt,103.2*,-0.7
C[C@@H]1CN([C@H](C)CO)C(=O)c2cccc(NC(=O)c3ccc(-c4nccs4)cc3)c2O[C@H]1CN(C)S(=O)(=O)c1cn(C)cn1,nt,0.7,nt,-0.3,-0.2
CC(C)NC(=O)NCC[C@@H]1CC[C@H](NS(=O)(=O)c2ccccc2)[C@@H](CO)O1,nt,-3.8,nt,0.4,-0.8
